Among the test systems are RPMI-8226 leukemia; OVCAR-8 ovarian; OVCAR-5 ovarian; OVCAR-4 ovarian; SK-OV-3 ovarian; IGROV1 ovarian; OVCAR-3 ovarian; HS 578T breast; NCI/ADR-RES ovarian; T-47D breast; BT-549 breast; MDA-MB-435 melanoma; SW-620 colon; MCF7 breast; HCT-116 colon; KM12 colon; HCC-2998 colon.
What all share (assay): NCI-60 one-dose screen, 48 h (100 = growth as untreated, 0 = no growth, -100 = all killed)
Holding throughout (details): 10 µM unless noted

Our source for the growth values is PubChem BioAssay (NCI).

About 83,000 compounds went through this panel and 20% of them were active in at least one assay; those are over-represented in the sample as a whole.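 Single-dose data. Exposure time 48 hours. Values below 10 considered active.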 A number with no mark means an inactive call. Active and inactive are the calls of the source.

On to `CN(CC(=O)Nc1nc2ccccc2[nH]1)S(=O)(=O)c1ccc(Cl)cc1`, for which the growth was 57.5% in the test on RPMI-8226 leukemia; 95.2% in the test on OVCAR-8 ovarian; 96.4% in the test on OVCAR-5 ovarian; 93.6% in the test on OVCAR-4 ovarian; 96.5% in the test with SK-OV-3 ovarian; -28.9% (active) in the test with IGROV1 ovarian. Besides, the growth in the test on OVCAR-3 ovarian was 91%; in the test on HS 578T breast, 87.2%; with NCI/ADR-RES ovarian, 88.3%; in the test with T-47D breast, 77%; in the test with BT-549 breast, 99.2%; in the test on MDA-MB-435 melanoma, 91.2%. Moreover, the growth with SW-620 colon was 67.5%; in the test with MCF7 breast, 40.9%; in the test on HCT-116 colon, 72.8%; in the test on KM12 colon, 105%.
Turning to `Cc1ccc(C(C)C)cc1NC(=O)Nc1ccc([N+](=O)[O-])cc1`, the growth with RPMI-8226 leukemia is -61.9% (active); in the test with OVCAR-8 ovarian, 15.2%; in the test on OVCAR-5 ovarian, 26.8%; with OVCAR-4 ovarian, 28.2%; in the test on SK-OV-3 ovarian, 7.01% (active); in the test on IGROV1 ovarian it was 6.68% (active). The growth in the test with OVCAR-3 ovarian is -21.9% (active); in the test with HS 578T breast it was 14.7%; in the test with NCI/ADR-RES ovarian it was -10.7% (active); in the test on T-47D breast, 0.428% (active); in the test on BT-549 breast it was -1.5% (active); with MDA-MB-435 melanoma it was 11%. For the same compound, the growth in the test with SW-620 colon was 10.5%; in the test on MCF7 breast it was -10.2% (active); in the test on HCT-116 colon it was -23.2% (active); in the test with KM12 colon it was 2.72% (active).
`C/C(=N/N=C(N)N)c1ccc(Cl)cc1`: the growth in the test on RPMI-8226 leukemia is 89.8%; with OVCAR-8 ovarian it was 110%; with OVCAR-5 ovarian, 87.8%; in the test on OVCAR-4 ovarian, 92.9%; in the test on SK-OV-3 ovarian, 89.5%; with IGROV1 ovarian it was 14.6%. Moreover, the growth in the test on OVCAR-3 ovarian was 110%; with HS 578T breast, 272%; with NCI/ADR-RES ovarian, 86.5%; in the test on T-47D breast, 79.3%; in the test on BT-549 breast it was -0.709% (active); with MDA-MB-435 melanoma it was 71.7%. Besides, the growth in the test with SW-620 colon was 112%; in the test on MCF7 breast, 83.9%; in the test on HCT-116 colon, 85.7%; in the test with KM12 colon, 93.2%.
`c1csc([C@@H]2C[C@@H]3Cc4ccc5ccccc5c4N2O3)c1`: the growth with RPMI-8226 leukemia is 95.5%; with OVCAR-8 ovarian, 96.9%; in the test with OVCAR-5 ovarian, 89.9%; with OVCAR-4 ovarian it was 87.7%; with SK-OV-3 ovarian, 102%; with IGROV1 ovarian, 105%. The growth with OVCAR-3 ovarian is 102%; in the test on HS 578T breast, 101%; in the test with NCI/ADR-RES ovarian, 97.7%; with T-47D breast, 98.8%; in the test on BT-549 breast, 112%; in the test on MDA-MB-435 melanoma it was 87.1%. Further, the growth with SW-620 colon is 98.5%; with MCF7 breast, 99.8%; in the test with HCT-116 colon, 101%; with KM12 colon, 103%.
With `Cc1c(C(N)=O)sc2ncn(Cc3ccccc3)c(=O)c12`, the growth was 59.5% in the test with RPMI-8226 leukemia; 110% in the test on OVCAR-8 ovarian; 101% in the test on OVCAR-5 ovarian; 111% with OVCAR-4 ovarian; 106% with SK-OV-3 ovarian; 2.39% (active) in the test on IGROV1 ovarian. Besides, the growth with OVCAR-3 ovarian was 104%; in the test with HS 578T breast it was 67.7%; with NCI/ADR-RES ovarian, 105%; in the test on T-47D breast, 98.1%; in the test with BT-549 breast, 62.6%; with MDA-MB-435 melanoma, 53.7%. The growth is 103% in the test on SW-620 colon, 99.8% in the test with MCF7 breast, 94.7% in the test on HCT-116 colon and 110% in the test with KM12 colon.
Regarding `Cc1cc(NCCCNc2ccnc3cc(Cl)ccc23)nc(N2CCN(C)CC2)n1`, the growth in the test with RPMI-8226 leukemia was 38.5%; with OVCAR-8 ovarian, 77.1%; in the test with OVCAR-5 ovarian, 86.6%; in the test with OVCAR-4 ovarian, 59.5%; in the test with SK-OV-3 ovarian, 106%; in the test on IGROV1 ovarian it was 83.1%. Also, the growth in the test on OVCAR-3 ovarian was 80%; in the test with HS 578T breast, 91.9%; in the test on NCI/ADR-RES ovarian it was 107%; in the test with T-47D breast it was 81.4%; in the test with BT-549 breast it was 95.6%; with MDA-MB-435 melanoma it was 46%. Besides, the growth was 37.3% with SW-620 colon; 33.1% in the test on MCF7 breast; 18.5% in the test with HCT-116 colon; 48.9% with HCC-2998 colon; 52.6% in the test with KM12 colon.
As to `O=C(C(Br)Br)C(Br)C(Br)c1ccccc1` (configuration not stated), the growth was 78.1% with RPMI-8226 leukemia; 88% with OVCAR-8 ovarian; 108% in the test with OVCAR-5 ovarian; 43.1% in the test with OVCAR-4 ovarian; 116% with SK-OV-3 ovarian; 84.3% in the test with IGROV1 ovarian. Further, the growth was 1.96% (active) in the test on OVCAR-3 ovarian; 104% with HS 578T breast; 94.5% in the test with NCI/ADR-RES ovarian; 49.7% in the test on T-47D breast; 95.8% in the test on BT-549 breast; 82.3% in the test on MDA-MB-435 melanoma. Besides, the growth in the test with SW-620 colon was -46.9% (active); with MCF7 breast, 69.7%; in the test with HCT-116 colon, 24.7%; in the test with HCC-2998 colon it was 112%; in the test with KM12 colon, 102%.
Consider `O=C(/C(=C/c1cccc([N+](=O)[O-])c1)c1ccccc1)c1ccccc1`, for which the growth in the test with RPMI-8226 leukemia was -7.27% (active); in the test with OVCAR-8 ovarian, 13%; in the test with OVCAR-5 ovarian, 74.5%; in the test on OVCAR-4 ovarian, 42.9%; in the test with SK-OV-3 ovarian it was 105%; in the test with IGROV1 ovarian, 60.4%. Besides, the growth in the test on OVCAR-3 ovarian was 23.4%; in the test with HS 578T breast, 44.9%; with NCI/ADR-RES ovarian it was 35.8%; in the test with T-47D breast, 69.8%; in the test on BT-549 breast it was 33.1%; in the test with MDA-MB-435 melanoma it was 7.47% (active). For the same compound, the growth with SW-620 colon was 10.9%; with MCF7 breast it was 26.7%; in the test on HCT-116 colon it was 8.24% (active); in the test on KM12 colon it was 18.3%.
For `C=CCCCCCCCCC(=O)[O][Sn]([CH2]CCC)([CH2]CCC)[CH2]CCC`, the growth with RPMI-8226 leukemia is -27.3% (active); in the test with OVCAR-8 ovarian, -74.2% (active); in the test on OVCAR-5 ovarian it was -89.4% (active); with OVCAR-4 ovarian, -96.7% (active); with SK-OV-3 ovarian it was -98.8% (active); in the test on IGROV1 ovarian it was -72.9% (active). Moreover, the growth in the test on OVCAR-3 ovarian is -97.9% (active); with HS 578T breast, -46.4% (active); with NCI/ADR-RES ovarian, -90.3% (active); with T-47D breast, -71.5% (active); in the test with BT-549 breast, -99.2% (active); with MDA-MB-435 melanoma, -86% (active). For the same compound, the growth is -81.7% (active) with SW-620 colon; -66.4% (active) in the test with MCF7 breast; -95.8% (active) in the test on HCT-116 colon; -97.9% (active) with HCC-2998 colon; -92.6% (active) in the test on KM12 colon.
